# Laboratory results from PubChem BioAssay AID1441 (NMMLSC, 2008).
# Out of some 220,000 compounds screened, about 830 (0.38%) were called active. How the calls were made is not given here. Only a selection was taken, and actives are over-represented in it overall.
# Molecular target: Regulator of G-protein signaling 16 (Homo sapiens) + Guanine nucleotide-binding protein G(o) subunit alpha (Homo sapiens) (UniProt O15492+P09471)
# Assay: RGS16-Galphao interaction inhibitors and enhancers – biochemical, human proteins, multiplexed bead flow cytometry, primary screen (AID 1441);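 further: Galphao activated by GDP with aluminum fluoride before binding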
# Details: bead-based flow cytometry RGS16-Galphao binding, fluorescence; at 10 µM; actives lie on both sides
# Regulator of G-protein signaling 16 (Homo sapiens) + Guanine nucleotide-binding protein G(o) subunit alpha (Homo sapiens), sequence (O15492 whole entry, looked up): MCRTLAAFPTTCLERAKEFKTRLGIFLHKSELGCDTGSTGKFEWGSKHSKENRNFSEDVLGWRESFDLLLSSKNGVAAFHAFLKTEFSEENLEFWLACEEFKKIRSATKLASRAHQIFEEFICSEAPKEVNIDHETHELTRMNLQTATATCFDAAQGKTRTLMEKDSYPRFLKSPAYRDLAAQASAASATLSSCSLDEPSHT
# Regulator of G-protein signaling 16 (Homo sapiens) + Guanine nucleotide-binding protein G(o) subunit alpha (Homo sapiens), sequence (P09471 whole entry, looked up): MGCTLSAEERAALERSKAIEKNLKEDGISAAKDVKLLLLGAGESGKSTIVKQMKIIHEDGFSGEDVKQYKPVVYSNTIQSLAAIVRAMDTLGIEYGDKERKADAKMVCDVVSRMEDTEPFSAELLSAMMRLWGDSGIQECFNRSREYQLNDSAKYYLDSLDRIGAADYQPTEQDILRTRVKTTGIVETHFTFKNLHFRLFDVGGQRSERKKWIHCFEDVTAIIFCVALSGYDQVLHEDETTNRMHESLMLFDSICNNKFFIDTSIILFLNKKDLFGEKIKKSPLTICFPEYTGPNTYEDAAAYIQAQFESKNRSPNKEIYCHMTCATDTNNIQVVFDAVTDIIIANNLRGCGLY
row,SMILES,binding response (% of control)
1,CCCC1C(c2ccccc2)C(C#N)(C#N)C2(C#N)CC1(N)NC2=O (stereo unspecified),178% [activator] (active)
2,COc1cc(C(=O)Nc2cc(C(F)(F)F)ccc2N2CCOCC2)ccc1O,9.57% (active)
3,Cc1ccc(SCCC(=O)OCC(=O)Nc2ncc(Cl)cc2Cl)cc1,106% (inactive)
4,COC(=O)C1=C(Nc2ccc(C)cc2)C=C(C)C(C(=O)OC)C1c1ccc(F)cc1 (stereo unspecified),109% (inactive)
5,CCCn1cc(SCC(N)=O)c2ccccc21,85.2% (inactive)
6,COc1ccccc1C1CCN(C(=S)Nc2ccc(Br)cc2)CC1,98% (inactive)
7,O=C(Cn1cnc2cc([N+](=O)[O-])ccc2c1=O)NC(=O)NCc1ccccc1,112% (inactive)
8,COc1ccc(CCNC(=O)c2ccc(CS(=O)(=O)c3ccc(Br)cc3)o2)cc1OC,107% (inactive)
9,O=S(=O)(NN=C1CCCCCCC1)c1ccc(Br)cc1,106% (inactive)
10,CC(C)=NN1C(=O)c2ccccc2NC1(C)C,120% (inactive)
11,COc1cccc(OC)c1OCCN1CCN(C(=O)c2ccco2)CC1,101% (inactive)
12,CCOC(=O)c1c(CC(C)C)csc1/N=C/C1=C(O)CCCC1=O,103% (inactive)
13,CCC(C)NC(=O)C1c2ccccc2Oc2ccccc21 (stereo unspecified),103% (inactive)
14,CC(=O)c1ccc(NC(=S)NC(=O)CC(C)C)cc1,21.8% (active)
15,O=C(CCNc1n[nH]c(=O)[nH]c1=O)N/N=C\c1ccc(Br)cc1,100% (inactive)
16,COc1ccccc1C(=O)n1nc(-c2ccccc2)nc1N,102% (inactive)
17,CC1CCN(Cc2nc(-c3ccc(Cl)cc3)no2)CC1,108% (inactive)
18,O=C(OCC(=O)N1CCN(C(=O)c2ccco2)CC1)c1ccccc1Cc1ccccc1,82.8% (inactive)
19,CCOc1ccccc1NC(=O)CCN1CCN(S(=O)(=O)c2ccc(OC)cc2)CC1,102% (inactive)
20,C/C=C/C(=O)OCC(=O)Nc1ccc(F)cc1Cl,104% (inactive)
21,CCN(CC)S(=O)(=O)c1cccc(-c2n[nH]c(=S)n2/N=C/c2ccc(C(=O)OC)cc2)c1,334% [activator] (active)

row,SMILES,binding response (% of control)
1,CSCC[C@H](NC(=O)CCCn1nnc2ccccc2c1=O)C(=O)O,104% (inactive)
2,Cc1ccc(C)c(OCC(=O)N2CCN(C(=O)c3ccco3)CC2)c1,24.4% (active)
3,COc1cccc(C2Nc3cccc4cccc(c34)N2)c1,106% (inactive)
4,Cc1cc(F)ccc1S(=O)(=O)Nc1ncnc2scc(-c3ccc(F)cc3)c12,95.8% (inactive)
5,Clc1ccc(C2CC(c3cccs3)n3ncnc3N2)cc1Cl (stereo unspecified),103% (inactive)
6,CCCNC(=O)c1c(Cl)cnn1-c1ccc(C)cc1,99.5% (inactive)
7,Cc1ccc(-n2c(SCC(=O)Nc3ccc4c(c3)OCO4)nnc2-c2ccccn2)cc1,96.8% (inactive)
8,O=C(NCCc1ccccc1)/C(=C\c1ccc([N+](=O)[O-])cc1)NC(=O)c1ccccc1,101% (inactive)
9,COc1ccc(NS(=O)(=O)c2ccc(NC(=S)NC(=O)CC(C)C)cc2)cc1,98.4% (inactive)
10,COc1ccc2c(c1)CC[C@@H]1[C@@H]2CC[C@]2(C)C(=O)CC[C@@H]12,101% (inactive)
11,Cc1cc(C)cc(N(C(C)C(=O)Nc2c(C)n(C)n(-c3ccccc3)c2=O)S(C)(=O)=O)c1 (stereo unspecified),109% (inactive)
12,COc1ccc(-c2nn(-c3ccccc3)cc2C(=O)Nc2nccs2)cc1OC,24.6% (active)
13,COc1ccc(CC(=O)n2nc(-c3cccnc3)nc2N)cc1,93.8% (inactive)
14,Cn1c(=O)c2c(n(Cc3ccccc3)c1=O)NC(=O)C2CC(=O)N1CCc2ccccc2C1 (stereo unspecified),-1.02% (active)
15,Cc1ccc(N(CC(O)CN2CCCC2)S(=O)(=O)c2ccccc2)cc1 (stereo unspecified),100% (inactive)
16,CC(C)(CNC(=O)c1ccc(Cl)c(S(=O)(=O)N2CCc3ccccc3C2)c1)N1CCOCC1,96.9% (inactive)
17,Cc1cccc(CN2CCN(Cc3cnn(-c4ccccc4F)c3)CC2CCO)n1 (stereo unspecified),101% (inactive)
18,O=C(OCc1ccc(Br)cc1)c1cccc(-c2nnc(-c3ccccc3)o2)c1,102% (inactive)
19,CCN(CC)c1ccc(/C=N/NC(=O)c2cnccn2)c(O)c1,94.6% (inactive)
20,COc1ccc(-n2c(SCC(=O)OC(C)C)nnc2-c2ccccn2)cc1,242% [activator] (active)
21,COc1ccccc1-n1cn[nH]c1=S,102% (inactive)

row,SMILES,binding response (% of control)
1,CCOC(=O)N1CCN(C(=O)COc2ccc(Cl)cc2C)CC1,97.8% (inactive)
2,N#Cc1ccc(CSc2nnc3ccccn23)cc1,101% (inactive)
3,C/C=C/c1ccc(OCCCCN2CCC(C)CC2)c(OC)c1,95% (inactive)
4,O=C(NCCc1c[nH]c2ccc(Cl)cc12)c1ccc([N+](=O)[O-])cc1,112% (inactive)
5,NC(=S)Nc1c(Cl)cccc1Cl,98.9% (inactive)
6,CC(C)(C)C1CCC(=NNC(=O)c2cc(-c3ccccc3)n[nH]2)CC1 (stereo unspecified),85.9% (inactive)
7,Cn1c(CCCOc2ccc(Cl)cc2Cl)n[nH]c1=S,101% (inactive)
8,O=C(COc1ccccc1)N1CCc2ccccc2C1,102% (inactive)
9,CCC(=O)Nc1c(S(=O)(=O)c2ccccc2)c2nc3ccccc3nc2n1Cc1ccccc1,13.9% (active)
10,NC(=O)Cc1ccc2c(c1)[nH]c1ccccc12,103% (inactive)
11,COc1ccccc1-n1c(-c2cc(-c3ccco3)[nH]n2)n[nH]c1=S,-1.14% (active)
12,CC(=O)N1CC[n+]2c(-c3ccc([N+](=O)[O-])cc3)csc21,12.8% (active)
13,CN(C(=O)COC(=O)c1cc(-c2ccco2)nc2ccccc12)C1CCS(=O)(=O)C1 (stereo unspecified),89.7% (inactive)
14,COc1ccc(C2CC(c3ccccc3)Nc3ncnn32)cc1 (stereo unspecified),103% (inactive)
15,COc1ccc(CNC(=O)C2CCC(CNc3c(N4CCOCC4)c(=O)c3=O)CC2)cc1 (stereo unspecified),104% (inactive)
16,CN1C=CC=C/C1=C1\SC(=S)N(Cc2ccccc2)C1=O,100% (inactive)
17,Nc1c(N(CCO)C(=O)C2CCCCC2)c(=O)[nH]c(=O)n1Cc1ccccc1,86.5% (inactive)
18,NC(=O)CSc1c[nH]c2ccccc12,19.6% (active)
19,CN1CCN(c2ccc(CNS(=O)(=O)c3cccc(F)c3)cc2)CC1,104% (inactive)
